Screens as filed in PubChem BioAssay.
Rows were chosen to be rich in hits. Some 4.8% of all compounds tested hit in one or more screens of this group.
IL1B secr inh: blocks inflammasome-driven IL-1 beta release. actives 4.7% (n = 360,000). THP-1 LPS/ATP IL-1B secretion, AlphaLISA, 16 h; stronger effect = lower value. activity change, % at 57.5 µM; in the data active means activity change below about -50%; inconclusive means mostly about -30% to -49%; further: on the % scale 0 is the no-effect control and ±100 the full control effect
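Secreted IL-1B measured by AlphaLISA bead assay after 16 h compound exposure of THP-1 cells; compounds (final up to 57.5 uM) added 1 h before LPS (250 ng/mL) and ATP (1.25 mM) stimulation; lower signal means less secretion.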
USP1-UAF1 inh: blocks the human USP1/UAF1 deubiquitinase complex | Potency, µM (series often up to 57.1 µM), inactives show top-dose activity change, negative = inhibition, most hits filed as inhibitors | recombinant USP1/UAF1, Ub-Rhodamine cleavage fluorescence | actives 0.23% (n = 390,000); further: potency means the concentration at half of the fitted maximal effect; on the % scale 0 is the no-effect control and ±100 the full control effect; nearly all actives have a fitted effect of over 60% in size
Target sequence (O94782 whole entry, looked up): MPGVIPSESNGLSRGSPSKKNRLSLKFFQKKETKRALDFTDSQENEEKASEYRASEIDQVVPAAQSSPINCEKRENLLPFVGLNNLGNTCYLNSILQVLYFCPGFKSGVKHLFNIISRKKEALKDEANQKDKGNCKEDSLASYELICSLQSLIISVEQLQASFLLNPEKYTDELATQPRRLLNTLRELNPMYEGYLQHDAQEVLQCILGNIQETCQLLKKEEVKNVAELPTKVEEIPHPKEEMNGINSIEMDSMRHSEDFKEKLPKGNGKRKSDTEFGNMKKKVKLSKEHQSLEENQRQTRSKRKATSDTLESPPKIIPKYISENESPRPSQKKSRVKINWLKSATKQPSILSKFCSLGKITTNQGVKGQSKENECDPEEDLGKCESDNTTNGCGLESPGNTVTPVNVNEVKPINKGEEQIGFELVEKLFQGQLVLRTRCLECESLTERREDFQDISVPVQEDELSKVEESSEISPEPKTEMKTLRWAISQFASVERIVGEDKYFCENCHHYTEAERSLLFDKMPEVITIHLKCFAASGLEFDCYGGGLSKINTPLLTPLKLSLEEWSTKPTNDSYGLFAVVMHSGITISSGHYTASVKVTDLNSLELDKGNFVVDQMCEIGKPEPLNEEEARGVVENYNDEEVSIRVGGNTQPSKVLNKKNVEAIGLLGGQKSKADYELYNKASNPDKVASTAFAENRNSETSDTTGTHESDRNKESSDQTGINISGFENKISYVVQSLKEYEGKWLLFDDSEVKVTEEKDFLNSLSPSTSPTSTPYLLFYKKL
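In this screen, compounds sit with the deubiquitinase complex (1nM) for 15 min at room temperature before Ub-Rho is added at 150nM final. Fluorescence rise is then followed for 6 reads every 60 seconds.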
S2 tox: viability counter-screen for ATXN expression inhibitors | S2 cells (HEK-293 line with an ATXN2-luciferase reporter) viability, CellTiter-Fluor protease fluorescence, 24 h | Potency, µM (highest dose often 56.7 µM), usual class: cytotoxic | actives 0.49% (n = 400,000) | AID 651635; further: potency means the concentration at half of the fitted maximal effect; nearly all actives have a fitted effect of over 40% in size
ATXN2 expr inh: reduces ATXN2 reporter expression in HEK-293 cells | HEK-293 ATXN2-luciferase reporter, luminescence, 24 h | actives 0.72% (n = 360,000) | Potency, µM (series often up to 57 µM), inactives show at the top dose activity change, negative = inhibition, usual class: inhibitors; further: potency means the concentration at half of the fitted maximal effect; on the % scale 0 is the no-effect control and ±100 the full control effect; nearly all actives have a fitted effect of over 55% in size
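ATXN2-luciferase reporter cells (luciferase flanked by upstream and downstream ATXN2 gene portions) were treated 24 h at 37 °C with compounds at up to 57 uM. SteadyGlo luminescence gave expression; GF-AFC fluorescence gave viability.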
USP2a block: USP2a (human) protease inhibition. O75604. USP2 core, Ub-CHOP2 coupled fluorogenic reporter, 485/531. Potency, µM (series often up to 38.3 µM), without a hit: top-dose activity change, negative = inhibition, actives largely listed as inhibitors. actives 0.01% (n = 330,000). AID 463254;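 further: potency means the concentration at half of the fitted maximal effect; plate controls were DMSO wells for no effect and full inhibition by NEM control for full effect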
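USP2 core (10nM final) preincubated 30min RT with compound in 20mM Tris-HCl pH 8.0, 2mM CaCl2, 2mM beta-mercaptoethanol, 0.05% CHAPS; 25nM Ub-CHOP2 plus 25nM reporter substrate added, fluorescence (Ex485/Em531) read after 60min.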
* hit, by the source's call; i = inactive; ? = inconclusive; nt = not tested or not shown; [ ] = another dose, or the depositor's remark. Unless noted, the call rests on the fitted dose curve; in most records, active means well fitted curve in the direction sought with a large enough effect; inconclusive means small, poorly fitted or top-dose-only effect, or another doubt; inactive means no such curve, though single readings can be large; an effect the other way counts as inactive or inconclusive.

SMILES	IL1B secr inh	USP1-UAF1 inh	S2 tox	ATXN2 expr inh	USP2a block
CN(CC(=O)Nc1cccc(F)c1)C(=O)CCCN1C(=O)c2cccc3cccc(c23)C1=O	-65*	-11%	i	1%	-2%
COc1ccc(-c2cc(NCCc3ccncc3)n3ncnc3n2)cc1	-66*	-7%	i	-23%	0%
COc1ccccc1CNC(=O)COC(=O)c1ccc(C(=O)c2ccccc2)cc1	8	-6%	i	-3%	-3%
C[C@H](CO)N1C[C@H](C)[C@@H](CN(C)Cc2ccc(C(=O)Nc3ccccc3N)cc2)Oc2c(NC(=O)C3CCCCC3)cccc2C1=O	-22	-19%	20µM*	?	-5%
CCNc1nc(Oc2ccc(C#N)cc2)cc(C(F)(F)F)n1	-57*	?	i	-10%[11.3 µM]	0%
CCOC(=O)c1sc(NC(=O)c2nc(SCC)ncc2Cl)c(C(=O)OCC)c1C	nt	?	i	-9%	nt
COc1ccc2c(c1)CC/C(=C/c1cc(OC)c(OC)c(OC)c1)C2=O	-85*	-16%	i	?	-12%
CC(C)=C[C@H]1C[C@H](C)[C@H]2CC[C@H](C)c3c(O[C@@H]4OC[C@@H](O)[C@H](O)C4O)c(O)c(C)c1c32 (stereo not given in full)	-74*	-30%	?	?	-16%
O=C(COc1ccc(F)cc1Cl)Nc1cc(S(=O)(=O)N2CCOCC2)ccc1N1CCCCC1	-51*	-27%	i	1%	0%
Cc1ccc(-n2cc(CN3CCC(O)(c4ccccn4)CC3)c(-c3ccc(F)cc3)n2)cc1	-103*	-8%	i	1%	0%
O=C1N(C2CCCC2)C[C@@H]2C[C@@H](c3cccn3-c3nccs3)N3CCC[C@@]123	-79*	-10%	i	nt	14%
O=C(NC1=NCCS1)c1cc(-c2cccnc2)nc2ccccc12	1	-3%	i	-23%	1%
Cc1cccc(C(=O)NCCC(=O)Nc2ccc(C)c(F)c2)c1	-10	-10%	i	-9%	0%
CCn1c(SCC(=O)N2CCCc3ccccc32)nc2ccccc2c1=O	-24	-14%	i	-9%	-1%
COC(=O)CS(=O)(=O)c1nnc([C@H](Cc2ccccc2)NC(=O)OC(C)(C)C)o1	-102*	-20%	nt	?	-1%
CN(CC(=O)NCc1ccccc1Cl)S(=O)(=O)c1ccc2c(c1)n(C)c(=O)c(=O)n2C	-2	-17%	i	10%	1%
CCN(CC)CCN(C)Cc1nc(C(c2ccccc2)c2ccccc2)no1	-64*	-4%	i	-3%	-1%
CC(C)(C)c1cc(NC(=O)c2cccs2)no1	-51*	-7%	i	31%	nt
Cc1cc(C)c(-n2c(SCc3nc4ccccc4s3)n[nH]c2=O)c(C)c1	-95*	5%	i	-27%	2%
Cc1ccc2nc(SC(C)C(=O)Nc3cccc([N+](=O)[O-])c3)[nH]c2c1 (stereo not given)	-73*	-22%	i	-25%	-5%
Cc1ncc2c(c1CNC(=O)c1ccc3c(c1)OCO3)CCN(C(=O)c1cc3ccccc3n1C)C2	nt	nt	i	nt	nt
Clc1ccccc1-c1csc(Nc2cccnc2)n1	-60*	-14%	i	34%	1%
C=CCn1c[n+](CC(=O)c2ccc(Br)s2)c2ccccc21	-65*	-12%	i	-24%	16%
O=C(NC(=S)Nc1ccc(S(=O)(=O)NC2CCCCC2)cc1)c1cccs1	-65*	-20%	?	-25%	-2%
CC(=O)Oc1ccc(-c2csc(Nc3ccccn3)n2)cc1	-24	4%	i	nt	nt
SMILES	IL1B secr inh	USP1-UAF1 inh	S2 tox	ATXN2 expr inh	USP2a block
COc1cccc(-c2cc(NC(C)=O)c3ncc(-c4ccc(OC)c(OC)c4)n3c2)c1	-81*	nt	i	-2%	nt
Cc1ccc(C)c(N2CCN(C(=O)CCNC(=O)Cn3ccc4ccccc4c3=O)CC2)c1	-1	-4%	i	-28%	2%
O=S1(=O)C[C@@H](N2CCC(Cc3ccccc3)CC2)[C@H](COCc2ccccc2)N1	18	-25%	i	-3%	nt
COc1cccc(NC(=O)c2ccc(-c3ccc([N+](=O)[O-])cc3)o2)c1	?	-19%	i	-20%	1%
C/C(=N\NC(=O)c1cccc2ccccc12)c1ccccn1	-107*	-27%	3.5µM*	?	1%
CCc1ccccc1-n1nnc(-c2nc(-c3ccccc3F)no2)c1C	nt	8%	i	55%	nt
O=C(CSc1c2c(nc3cc(Cl)ccc13)CCCC2)NCc1ccco1	-66*	-25%	i	-5%	-4%
CCCN(CC)C(CC)C(=O)Nc1c(C)cccc1C (stereo not given)	nt	nt	i	nt	nt
Cc1ccc(S(=O)(=O)N2C[C@H]3C(=O)C[C@@H](c4ccc(Cl)cc4)N(S(=O)(=O)c4ccc(C)cc4)[C@H]3C[C@H]2c2cccc3ccccc23)cc1	36	nt	i	14%	nt
Nc1nnc(CC(=O)N/N=C/c2ccc(-c3ccc(F)cc3)o2)s1	-51*	-11%	i	-9%	1%
CCCCNC(=O)c1nc(-c2cnc(C)cn2)oc1-c1ccc(Cl)cc1	15	nt	nt	nt	nt
Cc1ccc(NC(=O)CSc2nc3c(oc4ccccc43)c(=O)n2Cc2ccco2)cc1	nt	-13%	i	4%	nt
Cc1nc(Cl)sc1C(=O)Nc1ccc(C(C)(C)C)cc1	-91*	-21%	i	26%	-1%
COc1ccc(C(=O)Cn2c(C)nc([N+](=O)[O-])c2Br)cc1	nt	-9%	?	?	1%
COc1ccccc1-c1cc(C(F)(F)F)nc(S(=O)(=O)CCCC(=O)NC(C)C)n1	-98*	-19%	32µM*	?	0%
O=C(C=Cc1ccco1)c1cc(Cl)ccc1O	-91*	-10%	i	5%	nt
Nc1cc2c3c(cccc3c1)C(=O)N(CCN1CCCC1)C2=O	-99*	-11%	?	?	4%
CCN1CCC(O)(C#Cc2ccccc2)CC1	45	-7%	i	9%	3%
CCO[C@@H]1OC(C(=O)NCc2ccccc2)=C[C@H](c2ccc(C(F)(F)F)cc2)[C@H]1CCCO	-57*	-20%	?	?	-7%
Cc1cc(N2CCOCC2)nc2ccc(NC(=O)CCC(=O)N3CCCCC3)cc12	-5	-6%	i	29%	-1%
Cn1nc(C(C)(C)C)cc1C(=O)N1CCCC(c2cc(C(=O)Nc3ccccc3Cl)no2)C1 (stereo not given)	-20	nt	i	?	nt
CC(=O)Nc1cc(C(=O)N2CC3(C)CC2CC(C)(C)C3)cc2ncn(CCc3ccccn3)c12 (stereo not given)	nt	nt	i	nt	nt
OCc1ccccc1O[C@@H]1O[C@H](CO)[C@H](O)[C@H](O)[C@H]1O	nt	nt	nt	-1%	nt
Cc1ccc(-c2ccnc(-n3ncc(C(=O)NC[C@@H]4CCCN5CCCC[C@H]45)c3C3CC3)n2)o1	nt	nt	i	nt	nt
CCOC(=O)c1c(NC(=O)Nc2ccc(Cl)cc2)sc(C)c1C	-6	-20%	?	?	-1%
Cc1cccc(CS(=O)(=O)c2ncc(Cl)c(C(=O)Nc3c(C)cccc3C)n2)c1	-66*	?	?	-18%	2%
